{"source": "the supplement of paper PMC11732987", "about": "“Enantioselective OTUD7B fragment discovery through chemoproteomics screening and high-throughput optimisation” (Communications Chemistry, 2025)", "assay_in_all_cases": "log2 ratio of Biotin-Ahx-Ub-VS probe labelling (fragment/DMSO); higher = less target engagement (more negative = stronger competition), active = hit call of the paper (q ≤ 0.05, log2 ratio ≤ -1)", "settings_in_all_cases": "compound concentration: 200 uM; treatment time: 3 h", "key": {"USP19": {"target": "T1, USP19 (UniProt O94966)", "T1 sequence (whole entry)": "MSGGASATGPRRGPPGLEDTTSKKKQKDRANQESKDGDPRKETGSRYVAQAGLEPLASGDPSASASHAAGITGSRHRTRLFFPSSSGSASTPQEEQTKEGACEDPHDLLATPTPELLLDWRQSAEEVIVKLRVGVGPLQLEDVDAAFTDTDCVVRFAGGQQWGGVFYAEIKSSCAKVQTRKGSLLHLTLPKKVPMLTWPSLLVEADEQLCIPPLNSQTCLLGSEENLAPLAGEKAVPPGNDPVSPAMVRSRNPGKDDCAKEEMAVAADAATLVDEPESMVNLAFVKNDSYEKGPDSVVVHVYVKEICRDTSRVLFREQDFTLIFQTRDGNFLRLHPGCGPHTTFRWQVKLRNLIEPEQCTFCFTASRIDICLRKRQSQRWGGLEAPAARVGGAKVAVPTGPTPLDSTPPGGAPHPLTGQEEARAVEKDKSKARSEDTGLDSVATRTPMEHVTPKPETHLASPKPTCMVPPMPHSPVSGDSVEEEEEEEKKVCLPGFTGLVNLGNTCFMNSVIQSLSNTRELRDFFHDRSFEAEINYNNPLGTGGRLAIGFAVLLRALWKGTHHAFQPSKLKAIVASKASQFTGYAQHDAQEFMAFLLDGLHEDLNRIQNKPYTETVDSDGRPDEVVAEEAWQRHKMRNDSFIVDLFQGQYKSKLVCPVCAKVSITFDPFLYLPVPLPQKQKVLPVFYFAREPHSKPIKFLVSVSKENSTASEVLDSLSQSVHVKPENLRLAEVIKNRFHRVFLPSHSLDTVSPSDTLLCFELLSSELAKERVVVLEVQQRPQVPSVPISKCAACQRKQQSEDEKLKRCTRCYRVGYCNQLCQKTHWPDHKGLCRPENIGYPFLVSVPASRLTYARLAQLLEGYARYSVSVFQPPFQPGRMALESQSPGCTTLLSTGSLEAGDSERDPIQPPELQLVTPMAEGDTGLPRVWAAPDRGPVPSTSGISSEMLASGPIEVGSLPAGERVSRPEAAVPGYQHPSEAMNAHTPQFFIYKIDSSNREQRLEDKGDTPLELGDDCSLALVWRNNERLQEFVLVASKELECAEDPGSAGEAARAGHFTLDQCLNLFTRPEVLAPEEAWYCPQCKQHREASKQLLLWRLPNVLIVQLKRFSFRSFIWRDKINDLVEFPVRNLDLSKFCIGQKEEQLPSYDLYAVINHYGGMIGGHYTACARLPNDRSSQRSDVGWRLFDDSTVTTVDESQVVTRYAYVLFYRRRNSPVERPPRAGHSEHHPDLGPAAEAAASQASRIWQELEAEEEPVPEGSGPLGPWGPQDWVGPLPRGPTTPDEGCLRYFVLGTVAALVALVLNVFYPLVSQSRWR", "summary_of_the_method": "(§1)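 HEK293T lysate (495 µg per sample, in Tris/CHAPS/IGEPAL buffer with protease inhibitors) was exposed in triplicate for 3 h to fragment at 200 µM or to vehicle, then to Biotin-Ahx-Ub-VS at 0.5 µM final for 1 h. Labelled DUBs were enriched on NeutrAvidin, digested with LysC and trypsin, and analysed by diaPASEF LC-MS/MS. Spectronaut label-free quantities were normalised to the global median, and values are average log2 ratios of fragment over vehicle from an unpaired t-test. Only proteins with ≥2 unique peptides were used.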"}, "USP24": {"target": "USP24 (UniProt Q9UPU5)", "sequence (Q9UPU5 whole entry)": "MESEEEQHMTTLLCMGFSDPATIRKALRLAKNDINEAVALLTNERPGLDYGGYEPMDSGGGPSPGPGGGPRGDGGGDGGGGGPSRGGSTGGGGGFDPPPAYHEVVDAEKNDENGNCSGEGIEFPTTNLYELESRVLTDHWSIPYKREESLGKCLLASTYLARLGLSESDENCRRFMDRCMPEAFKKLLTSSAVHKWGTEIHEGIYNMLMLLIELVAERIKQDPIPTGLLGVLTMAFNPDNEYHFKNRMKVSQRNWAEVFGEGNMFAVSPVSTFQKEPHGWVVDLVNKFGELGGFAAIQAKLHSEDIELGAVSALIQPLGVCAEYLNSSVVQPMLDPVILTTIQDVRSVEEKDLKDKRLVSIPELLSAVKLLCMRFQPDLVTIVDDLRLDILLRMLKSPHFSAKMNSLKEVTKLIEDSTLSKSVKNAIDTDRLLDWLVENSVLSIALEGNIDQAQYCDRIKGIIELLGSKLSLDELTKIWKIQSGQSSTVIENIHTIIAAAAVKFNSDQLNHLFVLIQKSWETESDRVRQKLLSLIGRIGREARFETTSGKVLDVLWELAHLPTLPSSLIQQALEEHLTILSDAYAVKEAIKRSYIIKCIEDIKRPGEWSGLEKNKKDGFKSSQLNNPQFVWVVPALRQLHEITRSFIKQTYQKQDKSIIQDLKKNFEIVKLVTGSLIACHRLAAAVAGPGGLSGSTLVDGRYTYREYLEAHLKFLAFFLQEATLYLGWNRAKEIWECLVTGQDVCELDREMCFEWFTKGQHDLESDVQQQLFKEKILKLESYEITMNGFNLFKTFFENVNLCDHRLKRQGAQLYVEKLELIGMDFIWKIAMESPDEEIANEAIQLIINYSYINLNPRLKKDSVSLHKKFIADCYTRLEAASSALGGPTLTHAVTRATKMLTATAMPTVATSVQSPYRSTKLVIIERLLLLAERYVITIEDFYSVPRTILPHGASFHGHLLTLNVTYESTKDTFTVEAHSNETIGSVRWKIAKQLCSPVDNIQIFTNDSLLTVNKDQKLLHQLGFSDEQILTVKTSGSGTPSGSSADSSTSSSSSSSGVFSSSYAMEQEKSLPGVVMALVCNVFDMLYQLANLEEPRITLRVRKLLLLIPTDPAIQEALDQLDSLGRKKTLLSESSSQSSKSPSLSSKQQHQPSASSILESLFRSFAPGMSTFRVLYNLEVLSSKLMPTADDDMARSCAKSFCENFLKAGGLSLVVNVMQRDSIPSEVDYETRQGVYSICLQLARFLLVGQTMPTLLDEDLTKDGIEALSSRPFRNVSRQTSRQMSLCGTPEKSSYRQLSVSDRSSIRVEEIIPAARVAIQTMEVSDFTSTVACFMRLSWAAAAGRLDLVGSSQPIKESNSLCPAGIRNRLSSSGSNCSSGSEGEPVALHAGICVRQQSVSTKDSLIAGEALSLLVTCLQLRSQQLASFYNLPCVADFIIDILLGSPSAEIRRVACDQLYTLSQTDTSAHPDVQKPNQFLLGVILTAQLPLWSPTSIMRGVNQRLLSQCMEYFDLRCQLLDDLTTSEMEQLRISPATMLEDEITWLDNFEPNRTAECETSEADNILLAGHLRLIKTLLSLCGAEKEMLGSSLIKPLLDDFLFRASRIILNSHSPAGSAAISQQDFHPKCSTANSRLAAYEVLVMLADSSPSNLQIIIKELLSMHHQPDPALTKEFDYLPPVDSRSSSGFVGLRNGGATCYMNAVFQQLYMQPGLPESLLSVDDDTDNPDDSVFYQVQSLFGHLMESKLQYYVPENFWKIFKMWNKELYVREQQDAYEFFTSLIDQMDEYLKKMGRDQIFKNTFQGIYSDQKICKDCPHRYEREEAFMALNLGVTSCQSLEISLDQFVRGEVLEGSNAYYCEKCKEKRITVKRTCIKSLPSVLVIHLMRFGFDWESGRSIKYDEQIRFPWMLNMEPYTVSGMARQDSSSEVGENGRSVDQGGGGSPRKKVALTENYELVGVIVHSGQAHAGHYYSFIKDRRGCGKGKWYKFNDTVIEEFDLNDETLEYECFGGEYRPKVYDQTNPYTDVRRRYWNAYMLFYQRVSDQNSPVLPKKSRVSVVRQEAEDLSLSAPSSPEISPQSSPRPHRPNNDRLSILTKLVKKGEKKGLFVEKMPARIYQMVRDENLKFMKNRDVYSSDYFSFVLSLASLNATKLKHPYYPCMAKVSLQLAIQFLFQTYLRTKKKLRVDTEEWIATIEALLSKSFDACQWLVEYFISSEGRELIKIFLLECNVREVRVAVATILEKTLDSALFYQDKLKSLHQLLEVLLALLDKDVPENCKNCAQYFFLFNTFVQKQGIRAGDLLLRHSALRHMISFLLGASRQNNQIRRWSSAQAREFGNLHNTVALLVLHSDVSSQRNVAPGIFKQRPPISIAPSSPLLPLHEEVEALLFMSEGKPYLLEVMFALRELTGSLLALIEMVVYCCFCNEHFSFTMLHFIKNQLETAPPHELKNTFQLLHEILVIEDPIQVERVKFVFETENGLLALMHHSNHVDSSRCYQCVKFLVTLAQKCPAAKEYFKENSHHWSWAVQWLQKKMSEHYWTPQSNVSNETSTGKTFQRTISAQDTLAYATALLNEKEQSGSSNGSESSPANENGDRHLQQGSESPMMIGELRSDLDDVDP", "summary_of_the_method": "as §1"}, "USP25": {"target": "T2, USP25 (UniProt Q9UHP3)", "T2 sequence (whole entry)": "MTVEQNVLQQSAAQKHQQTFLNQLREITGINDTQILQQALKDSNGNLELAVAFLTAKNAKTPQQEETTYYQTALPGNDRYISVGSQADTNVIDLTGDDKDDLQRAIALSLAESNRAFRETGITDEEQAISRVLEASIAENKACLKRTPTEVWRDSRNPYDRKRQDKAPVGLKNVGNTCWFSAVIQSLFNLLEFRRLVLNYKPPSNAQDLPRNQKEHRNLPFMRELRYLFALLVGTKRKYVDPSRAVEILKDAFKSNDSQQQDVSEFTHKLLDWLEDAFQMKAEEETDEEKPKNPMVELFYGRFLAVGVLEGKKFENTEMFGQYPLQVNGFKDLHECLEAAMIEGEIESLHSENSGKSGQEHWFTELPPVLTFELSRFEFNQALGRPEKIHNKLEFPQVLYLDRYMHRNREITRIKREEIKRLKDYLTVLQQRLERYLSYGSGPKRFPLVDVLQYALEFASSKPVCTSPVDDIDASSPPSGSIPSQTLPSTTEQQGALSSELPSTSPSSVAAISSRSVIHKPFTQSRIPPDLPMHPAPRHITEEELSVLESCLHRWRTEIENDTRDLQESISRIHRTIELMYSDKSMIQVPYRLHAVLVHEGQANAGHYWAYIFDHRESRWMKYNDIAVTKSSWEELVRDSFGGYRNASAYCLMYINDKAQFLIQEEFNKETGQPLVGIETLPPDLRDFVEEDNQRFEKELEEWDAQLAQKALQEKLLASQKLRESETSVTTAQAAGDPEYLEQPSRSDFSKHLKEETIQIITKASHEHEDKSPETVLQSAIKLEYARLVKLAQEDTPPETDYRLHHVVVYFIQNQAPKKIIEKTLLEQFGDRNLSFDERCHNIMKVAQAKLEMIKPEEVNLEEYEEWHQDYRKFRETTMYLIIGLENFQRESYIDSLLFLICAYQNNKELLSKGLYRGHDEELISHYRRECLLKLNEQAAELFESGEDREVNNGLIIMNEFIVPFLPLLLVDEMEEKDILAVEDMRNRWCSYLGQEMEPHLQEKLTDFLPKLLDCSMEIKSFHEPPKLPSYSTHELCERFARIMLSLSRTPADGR", "summary_of_the_method": "as §1"}, "USP28": {"target": "T3, USP28 (UniProt Q96RU2)", "T3 sequence (whole entry)": "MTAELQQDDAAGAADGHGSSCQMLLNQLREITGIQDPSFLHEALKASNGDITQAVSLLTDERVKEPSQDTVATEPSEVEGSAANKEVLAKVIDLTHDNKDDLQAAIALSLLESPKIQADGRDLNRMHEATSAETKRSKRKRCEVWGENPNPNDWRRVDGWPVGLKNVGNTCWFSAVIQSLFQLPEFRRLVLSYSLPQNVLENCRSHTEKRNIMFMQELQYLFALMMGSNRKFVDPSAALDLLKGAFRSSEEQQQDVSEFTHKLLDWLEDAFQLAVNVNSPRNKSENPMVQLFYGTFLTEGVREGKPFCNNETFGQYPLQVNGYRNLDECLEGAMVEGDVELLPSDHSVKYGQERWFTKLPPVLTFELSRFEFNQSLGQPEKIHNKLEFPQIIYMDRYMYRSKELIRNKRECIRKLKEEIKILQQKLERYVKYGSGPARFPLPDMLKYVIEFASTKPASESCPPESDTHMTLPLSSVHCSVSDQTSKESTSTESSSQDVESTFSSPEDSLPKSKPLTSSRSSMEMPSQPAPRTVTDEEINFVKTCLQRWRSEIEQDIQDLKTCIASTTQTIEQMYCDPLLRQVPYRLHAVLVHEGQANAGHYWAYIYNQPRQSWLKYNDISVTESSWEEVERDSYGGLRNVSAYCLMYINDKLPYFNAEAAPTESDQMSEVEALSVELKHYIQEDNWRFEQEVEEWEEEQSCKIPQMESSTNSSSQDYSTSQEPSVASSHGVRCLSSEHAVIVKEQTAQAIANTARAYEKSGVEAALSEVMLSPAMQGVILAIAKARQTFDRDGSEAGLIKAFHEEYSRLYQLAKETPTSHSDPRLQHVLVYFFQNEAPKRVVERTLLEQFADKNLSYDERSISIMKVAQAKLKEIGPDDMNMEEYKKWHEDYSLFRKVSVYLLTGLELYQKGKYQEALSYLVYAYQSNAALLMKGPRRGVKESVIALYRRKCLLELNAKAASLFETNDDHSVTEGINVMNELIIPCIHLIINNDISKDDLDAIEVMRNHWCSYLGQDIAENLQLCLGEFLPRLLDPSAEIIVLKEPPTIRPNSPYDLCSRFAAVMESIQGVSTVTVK", "summary_of_the_method": "as §1"}}, "note": "Values without a mark were called inactive.", "data": [{"smiles": "Cc1conc1C1CN(C(=O)CCl)C1", "values": [{"measurement": "log2 ratio of Biotin-Ahx-Ub-VS probe labelling", "setting": "USP19", "result": "-1.19 (active)"}, {"measurement": "log2 ratio of Biotin-Ahx-Ub-VS probe labelling", "setting": "USP24", "result": "-1.11 (active)"}, {"measurement": "log2 ratio of Biotin-Ahx-Ub-VS probe labelling", "setting": "USP25", "result": -0.81}, {"measurement": "log2 ratio of Biotin-Ahx-Ub-VS probe labelling", "setting": "USP28", "result": "-1.16 (active)"}]}]}
